The sample as a whole holds a higher share of hits than the screen did.
DT40 TDP1 no CPT: qHTS for Inhibitors of human tyrosyl-DNA phosphodiesterase 1 (TDP1): qHTS in cells in absence of CPT | DT40 Tdp1-/- hTDP1 cells, no CPT, ATP luminescence, 48 h | Potency, µM (doses to about 46.2 µM), without a hit: at the highest dose activity change, negative = growth inhibition, actives largely listed as inhibitors | 15% of 420,000 active | AID 686978, 2013; further: potency means the concentration at half of the fitted maximal effect; nearly all actives have a fitted effect of over 55% in size
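Compound effects on proliferation are scored in DT40 Tdp1-/-;hTDP1 cells in the absence of CPT. ATP levels (CellTiter-Glo luminescence) are recorded after a ≥48 hr, 37 °C incubation.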
IL-1B inflam inh: inhibitors of inflammasome signaling (IL-1 beta secretion); AID 743279; THP-1 LPS/ATP IL-1B secretion, AlphaLISA, 16 h; stronger effect = lower value; 4.7% of 360,000 active; activity change, % at 57.5 µM; in the data active means activity change below about -50%; inconclusive means mostly about -30% to -49%
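THP-1 cells pretreated 1 hr with compounds (up to 57.5 uM final), then stimulated with LPS (250 ng/mL final) plus ATP (1.25 mM final); secreted IL-1B measured by AlphaLISA after 16 hr, decreased signal indicating inhibition.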
DT40 TDP1 CPT: growth inhibition of DT40 Tdp1-/-;hTDP1 cells with camptothecin (screen for TDP1 inhibitors). Potency, µM (highest dose often 46.2 µM), for the others: at the highest dose activity change, negative = growth inhibition, hits mostly inhibitors. 12% of 420,000 active. AID 686979. chicken DT40 Tdp1-/-;hTDP1 cells + 20 nM CPT, ATP luminescence, 48 h; further: potency means the concentration at half of the fitted maximal effect; nearly all actives have a fitted effect of over 55% in size
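Chicken DT40 Tdp1-/- cells complemented with human TDP1, 400 cells/well, exposed to compounds plus 20 nM camptothecin for at least 48 h at 37 C; viability read as ATP content by CellTiter-Glo luminescence.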
HT1080 IDH1KD tx: toxicity to HT-1080 IDH1 knockdown cells (counter line); HT-1080 IDH1 knockdown viability, ATP luminescence, 48 h; Potency, µM (highest dose often 46.1 µM), without a hit: at the top dose activity, negative = toxicity, actives largely listed as cytotoxic; 2% of 360,000 active;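 further: potency means the concentration at half of the fitted maximal effect; 0% = DMSO wells and -100% = cell-free medium wells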
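Using the IDH1-knockdown HT-1080 line run in the same batch and compound series as the NT line, viability after 48 h at 37 °C was determined by CellTiter-Glo luminescence and expressed as % activity.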
HT1080NT lethal: kills 2HG-producing HT-1080-NT fibrosarcoma cells. HT-1080-NT fibrosarcoma viability, CellTiter-Glo ATP luminescence, 48 h. Potency, µM (titrated, usually from 46.1 µM), inactives show top-dose activity, negative = less viability, actives largely listed as cytotoxic. 1.6% of 360,000 active. AID 686970;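 further: NT is the 2HG producing partner of a matched IDH1 knockdown line; potency means the concentration at half of the fitted maximal effect; 0% = DMSO-treated cells and -100% = media-only wells without cells; nearly all actives have a fitted effect of over 55% in size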
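750 cells/well, RPMI + 5% FBS; 2 h settle, compound pin-transfer, 48 h at 37 degrees C. CellTiter-Glo 10 min RT, luminescence. Normalized to DMSO and media-only wells.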
ALOX12 inh: blocks human arachidonate 12S-lipoxygenase. purified 12hLO, xylenol orange hydroperoxide absorbance. Potency, µM (highest dose often 108 µM), for inactives: top-dose activity change, negative = inhibition, most hits filed as inhibitors. 1.1% of 580,000 active. AID 1671190; further: potency means the concentration at half of the fitted maximal effect
Target sequence (P18054 whole entry, looked up): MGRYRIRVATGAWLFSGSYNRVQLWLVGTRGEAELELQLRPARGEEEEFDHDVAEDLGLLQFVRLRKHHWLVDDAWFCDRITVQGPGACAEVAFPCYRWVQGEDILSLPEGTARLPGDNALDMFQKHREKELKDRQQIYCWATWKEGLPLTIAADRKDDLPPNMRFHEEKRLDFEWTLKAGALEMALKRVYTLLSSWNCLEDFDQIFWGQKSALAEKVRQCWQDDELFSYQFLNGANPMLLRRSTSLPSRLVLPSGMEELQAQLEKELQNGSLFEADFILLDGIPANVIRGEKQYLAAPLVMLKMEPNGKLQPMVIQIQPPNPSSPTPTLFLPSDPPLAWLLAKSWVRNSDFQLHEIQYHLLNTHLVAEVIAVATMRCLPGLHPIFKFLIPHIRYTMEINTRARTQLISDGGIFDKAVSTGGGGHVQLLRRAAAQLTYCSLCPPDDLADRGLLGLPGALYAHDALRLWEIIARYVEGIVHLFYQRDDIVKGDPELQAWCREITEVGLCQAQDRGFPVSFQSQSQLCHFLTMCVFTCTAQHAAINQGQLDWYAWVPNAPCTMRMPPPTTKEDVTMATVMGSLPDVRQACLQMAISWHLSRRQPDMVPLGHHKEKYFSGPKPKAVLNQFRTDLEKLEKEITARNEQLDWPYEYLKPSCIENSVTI
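Hydroperoxide product was detected by ferrous iron/xylenol orange as the 573 to 405 nm absorbance ratio. Arachidonic acid at 40 uM (final) was turned over for 30 min at room temperature by 150 nM human 12hLO, pH 7.0 Hepes buffer, after 15 min compound preincubation.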
Active calls of the source: *; i = inactive; ? = inconclusive; . = no result given; [ ] = dose if it differs, or a comment. Unless noted, the call rests on the fitted dose curve; in most records, active means well fitted curve in the direction sought with a large enough effect; inconclusive means small, poorly fitted or top-dose-only effect, or another doubt; inactive means no such curve, though single readings can be large; an effect the other way counts as inactive or inconclusive. Unless noted, on the % scale 0 is the no-effect control and ±100 the full control effect.

SMILES	DT40 TDP1 no CPT	IL-1B inflam inh	DT40 TDP1 CPT	HT1080 IDH1KD tx	HT1080NT lethal	ALOX12 inh
CC(c1cccs1)N(Cc1ccco1)C(=S)Nc1ccc(F)c(Cl)c1 (stereo not drawn)	20%	9	2%	-3%	5%	-9%
O=c1ccc2cc(O)c(O)cc2o1	?	19	16µM*	?	?	?
CCc1nc2c(OCc3ccccc3C(=O)OC)cccn2c1N(C)C(=O)c1cccs1	29µM*	4	?	-25%	-26%	-4%
Cc1cccc(N2CCN(C(=O)c3ccccc3SCC(=O)N3CCCC3)CC2)c1C	13µM*	0	9.2µM*	-5%	-4%	118%
COc1ccccc1Cc1c(-c2ccco2)nc2ccc(C)cn12	8.2µM*	?	8.2µM*	?	?	?
CC(=O)C1=CCC(c2ccc(Cl)c(Cl)c2)N(S(=O)(=O)c2ccc(C)cc2)C1 (stereo not drawn)	15µM*	-84*	?	?	?	-10%
Clc1ccc(SCc2cccc3cccnc23)cc1	.	.	.	.	.	-9%
CCCCC(=O)N/N=C/c1ccc(C)cc1	.	.	.	.	.	-1%
Nc1nc(Nc2cccc(Cl)c2)sc1C(=O)c1ccc(F)cc1	23µM*	.	18µM*	.	.	12%
O=C(NCCOc1cccc2cccnc12)c1cccs1	-12%	-21	-8%	9%	4%	-5%
CCOc1ccc(-c2n[nH]c3c2C(c2cccs2)N(c2ccc(Br)cc2)C3=O)cc1 (stereo not drawn)	?	.	?	.	.	-18%
COc1cc(SC)ccc1C(=O)N1CCCCCC1	-29%	-2	?	-2%	-6%	0%
CC(=O)Nc1c(SC(F)(F)F)cc(SC(F)(F)F)cc1SC(F)(F)F	.	.	.	.	.	-19%
O=C1COc2ccc(C(=O)CSc3nnc(NCc4ccccc4)s3)cc2N1	13µM*	-21	?	-9%	-3%	-4%
CC(C)c1ccccc1NS(=O)(=O)c1ccc(CCC(=O)O)cc1	.	.	.	.	.	3%
Cc1ccc(NC(=O)CSc2nnc3n(CC(C)C)c(=O)c4ccccc4n23)c(C)c1	.	.	.	.	.	0%
C#CCN(C[C@@H]1[C@@H](OC(=O)NCc2ccccc2)[C@@H](OC(=O)NCc2ccccc2)Cn2c(=O)n(CCCCCC)c(=O)n21)S(=O)(=O)c1ccc(C)cc1	?	-5	?	0%	-7%	-6%
CCN1CCN(c2ccc(NC(=O)COc3ccccc3Cl)cc2)CC1	18µM*	-17	?	-8%	-8%	0%
Cc1ccc(S(=O)(=O)N(C)c2ccc(C(=O)Nc3cccc(C)n3)cc2)cc1	?	i	?	-13%	1%	-12%
O=C(CCSc1ccccc1Cl)OCC(=O)c1ccc(C2CCCCC2)cc1	.	.	.	.	.	-3%
COc1cccc2sc(N3CCN(C(=O)c4cccs4)CC3)nc12	-24%	-14	?	-2%	-3%	-26%
O=[N+]([O-])c1ccc(O)c(/C=N/Nc2ccc(Cl)nn2)c1	1.2µM*	58	1.2µM*	0.21µM*	?	3%
Cc1nnc2c(NC3CCCC3)nc3ccccc3n12	?	52	-15%	-3%	-8%	-5%
Cc1ccc(CN2CN(S(=O)(=O)c3cccs3)c3nc4ccccc4nc32)cc1	21µM*	-21	16µM*	12%	8%	0%
COc1ccccc1NC(=O)CSc1nnc(C2CCCCC2)n1C	-31%	-4	2%	-1%	-4%	0%
SMILES	DT40 TDP1 no CPT	IL-1B inflam inh	DT40 TDP1 CPT	HT1080 IDH1KD tx	HT1080NT lethal	ALOX12 inh
CC1=C(C)CS(=O)N(c2ccc(S(N)(=O)=O)cc2)C1 (stereo not drawn)	23µM*	-93*	13µM*	-6%	-24%	-11%
CCC(C(=O)Nc1cccc(C(C)=O)c1)n1c(=O)c(-c2ccccc2NC(C)=O)nc2ccccc21 (stereo not drawn)	.	.	.	.	.	0%
CNC(=O)C1CCCCN1C(=O)Cc1nc(-c2ccccc2)oc1C (stereo not drawn)	.	.	.	.	.	-25%
CN1CCN(C(=S)NC(CC(=O)c2ccccc2)c2ccccc2)CC1 (stereo not drawn)	-30%	-52*	-7%	-15%	1%	1%
CC(=O)N1CCN(c2ccc(NC(=O)C(c3ccccc3)c3ccccc3)cc2)CC1	-22%	-58*	-26%	-3%	-23%	1%
CCc1ccc(C(=O)NC2CCN(c3cn[nH]c(=O)c3)CC2)cc1	.	.	.	.	.	-4%
Cc1ccc(C(C)(O)c2nc3ccccc3s2)c(C)c1 (stereo not drawn)	.	.	.	.	.	0%[57.4 µM]
O=C1Nc2ccc(-c3ccc4c(c3)OCO4)cc2C(=O)N2CCN(C(=O)c3cccs3)C[C@H]12	.	.	.	.	.	-16%
CC1CCCN(c2nc(-c3ccccc3O)nc3ccccc23)C1 (stereo not drawn)	?	.	-30%	.	.	-24%
O=C(NCCC(=O)N(CCc1ccccc1)Cc1ccccc1)c1ccc(Br)cc1	26µM*	-10	?	-12%	-1%	-8%
CCCCN(CC)C(=O)NNC(=O)C(C)Oc1ccc(C#N)cc1 (stereo not drawn)	.	.	.	.	.	6%
COc1cc2c(cc1OC)C(=O)N1[C@H]3c4ccccc4OC[C@@H]3[C@H](c3ccccc3)[C@]1(C)C(=O)N2	15µM*	?	?	-15%	4%	-5%
COc1ccc(N(Cc2cc3ccccc3[nH]c2=O)C(=O)c2cccc(Cl)c2)cc1	23µM*	.	16µM*	.	.	-23%
CN1CCN(C(=S)NC(=O)/C=C/c2cccc3ccccc23)CC1	-17%	14	-12%	?	10µM*	-19%
COc1ccc(NC(=O)CSc2nnc(-c3ccccc3C)n2N)cc1	21µM*	-1	16µM*	0%	3%	0%
O=C(N/N=C/c1cc(Cl)ccc1O)c1ccccc1Br	6.5µM*	298	6.5µM*	9.2µM*	?	-28%
CC(C)NC(=O)c1ccc2c3n(nc2c1)-c1ccccc1CO3	21µM*	0	?	?	?	4%
Cc1nn(C)c(C)c1S(=O)(=O)N1CCC(C(=O)NCCC2=CCCCC2)CC1	?	36	18µM*	1%	-7%	-10%
